The whole screen tested about 2,300 compounds, of which about 1,400 (61%) were called active. Inconclusive results (about 7%) are left out. The rule behind the calls is not given here. The set was probably picked from earlier hits. These entries were drawn from the full list. Potency and affinity values are given separately.
biological target: FAD-linked sulfhydryl oxidase ALR (Homo sapiens) (UniProt P55789); assay: ALR-catalysed DTT oxidation blockers – biochemical, H2O2 detection, luminescence, cherry-pick, dose response (AID 493248); details: purified ALR, H2O2 HRP-luminol luminescence; at 10 µM (top of the series)
Sequence (P55789 whole entry, looked up): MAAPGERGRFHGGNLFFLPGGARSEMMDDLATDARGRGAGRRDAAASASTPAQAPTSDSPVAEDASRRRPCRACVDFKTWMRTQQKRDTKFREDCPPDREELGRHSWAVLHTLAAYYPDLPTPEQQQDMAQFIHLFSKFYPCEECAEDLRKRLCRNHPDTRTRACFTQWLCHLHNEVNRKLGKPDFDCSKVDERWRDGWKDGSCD

Structure (SMILES)	activity change, negative = inhibition [%]
COc1ccc(O)c(CNc2ccccc2F)c1	-6.08
CC(C)n1c(NCc2cccs2)nc2ccccc21	-4.15
CC(=O)Nc1ccc(NCc2ccc(C)s2)cc1	-11.5
CC(=O)Nc1ccc(-c2csc(NNC(=O)c3ccccc3)n2)cc1	7.25
O=C(CN1C(=O)S/C(=C\C=C\c2ccccc2)C1=O)Nc1ccccc1C(=O)O	-58
COc1cc(C(=O)N/N=C/c2cccc(Oc3ccccc3)c2)ccc1O	-2.05
CCN(CC)S(=O)(=O)c1ccc(C(=O)Nc2nnc(CSC)o2)cc1	-25.7
Cc1[nH]n(C(N)=S)c(=O)c1N=Nc1cccc([N+](=O)[O-])c1C	-50.5
Cc1cc(C(=O)Nc2sc3c(c2C#N)CCCC3)no1	-53.9
Cc1cc(C(=O)Nc2nc3c(s2)CCCC3)no1	-50.2
O=C(NCc1n[nH]c(=S)n1-c1ccc(Cl)c(Cl)c1)c1ccc(S(=O)(=O)N2CCCCC2)cc1	15
COc1ccc(C(=O)c2ccc(N(C)C)cc2)c(OC)c1	-4.89
CC(C)C(=O)n1nc(-c2cccnc2)nc1NCc1cccs1	-25.7
C(=C\c1nc2ccccc2[nH]1)/c1ccccc1	-1.44
O=c1[nH]ccc2c(O)cccc12	-103
CC(C)Cc1nc2ccc(N)cc2[nH]1	-1.73
Nc1ccc2nc[nH]c2c1	-12.8
Nc1ccc(-c2nc3ccc([N+](=O)[O-])cc3[nH]2)cc1	31
COc1ccc(N=C2C(=O)N3CCCc4cccc2c43)cc1	-15.6
O=C(NCCc1ccccc1)C1CCCN(S(=O)(=O)c2cnc[nH]2)C1 (stereo unspecified)	6.71
O=C(NCc1ccccc1Cl)C1CCCN(S(=O)(=O)c2cnc[nH]2)C1 (stereo unspecified)	20

Structure (SMILES)	activity change, negative = inhibition [%]
Cc1ccc(S(=O)(=O)N2CCCC(C(=O)O)C2)s1 (stereo unspecified)	5.85
COc1cc(NC(=O)C2CCCN(S(=O)(=O)c3cnc[nH]3)C2)cc(OC)c1 (stereo unspecified)	-31
N#Cc1c2n(c3c(=O)n(Cc4ccccc4)cnc13)CCCC2	18
N#Cc1c(N)c(C(=O)c2ccccc2)n2c1CCC2	-45.9
COc1ccc(C(=O)NCCNc2nc3ccc(C)cc3cc2C#N)cc1OC	3.56
CN(C)c1ccc(/C=N/Nc2cccc(C(=O)O)c2)cc1	-23.9
O=C(/C(=N/N=C/c1ccc(O)c(O)c1O)c1ccccc1)c1ccccc1	-31.1
CC1CCN(CC(=O)N2c3ccccc3CCc3ccccc32)CC1	2.93
CCC(C)(C)n1nnnc1CN1CCc2ccccc21	23.2
CN(C)c1ccc(NC(=O)CC2NCCNC2=O)cc1 (stereo unspecified)	-99.5
COc1ccc(NC(=O)CC2Nc3cccc4cccc(c34)NC2=O)cc1 (stereo unspecified)	-74.6
CC(C)Cn1c(N)c(C=O)c(=O)n(C)c1=O	-3.74
CN(Cc1ccco1)C(=O)C(Cc1ccccc1)NS(=O)(=O)c1ccc2c(c1)CCC(=O)N2 (stereo unspecified)	-12
N=C1/C(=C\c2ccc(Br)o2)C(=O)N=C2SC(CC(=O)N3CCCCC3)=NN12	-18.4
CSc1ccc(/C=C2\C(=N)N3N=C(CC(=O)N4CCCCC4)SC3=NC2=O)cc1	-54.4
CCc1ccc(CCC(=O)Nc2ccc(Cl)cc2)o1	-22.5
CC(C)C(=O)NN(C(=O)C(C)C)c1nc2ccccc2s1	-76
Cc1nc(-c2ccccc2)sc1-c1n[nH]c(=S)n1C	-47.5
Cn1c(-c2sccc2OCc2ccccc2)n[nH]c1=S	-40.7
COc1cc(CNc2cc(C)ccc2C)cc(OC)c1OC	-55.5
Cc1ccc2cc3cc(C(=O)NCCCN4CCCC4=O)oc3nc2c1	-55.2

Structure (SMILES)	activity change, negative = inhibition [%]
Cc1nc(C)c(-c2csc(Nc3cccnc3)n2)s1	-15.7
Cc1nc(C)c(-c2csc(Nc3ccc(O)cc3C)n2)s1	-3.91
COc1cc(N)c(Cc2nccc3cc(OC)c(OC)cc23)cc1OC	5.91
COc1cc(Sc2ccc(C)cc2)c(OC)cc1N	-74.8
CC(/C=N/n1c(-c2ccc(C)cc2)n[nH]c1=S)=C\c1ccco1	-40.8
Cc1cccc(/C=N/Nc2nncc3ccccc23)c1	-4.32
CN1C(=O)CC(NNC(=O)c2ccc(Cl)cc2)C1=O (stereo unspecified)	-47.1
O=C(N/N=C1/CCSC1)c1cc(Br)ccc1O	-17.6
O=c1[nH]nc(CNc2ccc(O)cc2)c2ccccc12	-103
COc1ccc(NCCc2ccccn2)cc1	86.3
COc1ccc(Nc2ccccc2N)cc1	221
S=c1[nH]cc(-c2ccccc2)n1-c1ccccc1Cl	-24.1
C/C(=N\NC(=O)c1ccccc1O)C1C(=O)c2ccccc2C1=O	-23.9
Nc1ccccc1C(=O)NNc1c2ccccc2nc2ccccc12	-69.6
CC(=O)Nc1ccc(NCN2C(=O)C3C4CCC(C4)C3C2=O)cc1 (stereo unspecified)	-86.6
CCc1cc2c3c(c1)C(C)CC(C)(C)N3C(=O)/C2=C1\SC(=O)NC1=O (stereo unspecified)	-7.31
C/C(=N\Nc1ccccn1)c1cccs1	-11.5
COc1ccc2c(c1)N(C)/C(=C/c1cccc[n+]1C)S2	-53.1
CCC(=O)Nc1cccc(-c2cnc3ccccc3n2)c1	3.89
